{"source": "PubChem BioAssay (Tox21)", "note": "Results filed as inconclusive are left out. Some compounds were tested as several samples or in several runs, with calls that do not always agree. Activity calls are given as the source filed them. Calls follow the shape of the dose curve; as a rule, active = well fitted inhibition curve with a large enough effect in the repeat runs; inconclusive = weak or mixed curves; inactive = no such curve, though single readings can be large or run the other way. % is scaled to controls: 0 for no effect and ±100 for the full control effect; potency is read from the fitted curve at half-maximal effect.", "data": [{"target": "Cytochrome P450 2D6 (Homo sapiens) (UniProt P10635)", "sequence (P10635 whole entry, looked up)": "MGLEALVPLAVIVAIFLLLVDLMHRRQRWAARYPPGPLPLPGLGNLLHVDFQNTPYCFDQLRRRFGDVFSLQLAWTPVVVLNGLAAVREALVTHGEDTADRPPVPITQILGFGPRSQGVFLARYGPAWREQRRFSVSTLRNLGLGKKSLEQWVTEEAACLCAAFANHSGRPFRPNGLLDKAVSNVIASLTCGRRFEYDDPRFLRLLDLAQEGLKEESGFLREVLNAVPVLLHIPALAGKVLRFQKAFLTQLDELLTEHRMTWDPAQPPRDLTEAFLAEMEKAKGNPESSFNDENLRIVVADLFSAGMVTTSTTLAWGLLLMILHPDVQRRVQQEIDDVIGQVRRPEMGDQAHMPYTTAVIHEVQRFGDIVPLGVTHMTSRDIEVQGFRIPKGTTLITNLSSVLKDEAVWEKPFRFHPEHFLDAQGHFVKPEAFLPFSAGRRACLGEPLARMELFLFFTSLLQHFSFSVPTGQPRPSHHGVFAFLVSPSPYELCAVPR", "test": "Cytochrome P450 Family 2 Subfamily D Member 6 (CYP2D6) small molecule antagonists: luciferase reporter qHTS assay (AID 1671196); also: nearly all actives have a fitted effect of over 50% in size", "conditions": "P450-Glo CYP2D6 enzyme assay, luciferin luminescence, 1 h; series mostly up to 115 µM; activity change, negative = inhibition: at the top concentration", "excerpt": "U.S. Tox21 Program National Center for Advancing Translational Sciences [NCATS] U.S. Environmental Protection Agency [EPA] National Institutes of Environmental Health Sciences [NIEHS] National Toxicology Program [NTP] U.S. Food and Drug Administration [FDA] Tox21 Assay Overview: Cytochrome P450 (CYP) enzymes are membrane-bound hemeproteins that play a key role in metabolism of drugs and xenobiotics. Evaluation of the effect of chemicals on CYP isozymes is useful to minimize the adverse drug reactions and toxicities in drug development process. Tox21 chemicals were tested for their effect on CYP enzyme activities by using P450-Glo (TM) screening systems (Promega Corporation, Madison, WI). These systems provide a luminescent method containing proluciferin substrates and are converted to luciferin products by CYP isozymes. The luciferin products formed are detected with a luciferin detection reagent, and the amount of light produced is proportional to CYP activity. P450-Glo (TM) CYP2D6 screening system (Catalog. No. V9890) was used to detect the compounds that interfere in CYP2D6 activity.\nTox21 Assay Protocol Summary: Two ul of enzyme-substrate mix was dispensed into medium binding white/solid 1536-well plates (Greiner Bio-One North America Inc., Monroe, NC) using a BioRaptr Flying Reagent Dispenser (FRD, Beckman Coulter, Brea, CA). […] The assay plates were incubated at room temperature for 10 min. Then 2 ul of NADPH regeneration solution was added to each well of the assay plates using an FRD and incubated at room temperature for 1 h. The reaction was stopped by adding 4 ul of detection reagent using an FRD and after 20 min incubation at room temperature the luminescence signal was measured using a ViewLux plate reader (Perkin Elmer, Shelton, CT). Data were expressed as relative luminescence units.", "values": [{"smiles": "c1cc[nH]c1", "activity change, negative = inhibition": "1.26% (inactive)"}, {"smiles": "COc1cccc(CCc2ccccc2OCC(CN(C)C)OC(=O)CCC(=O)O)c1", "note": "(stereo not given)", "Potency": "0.692 µM (active)"}, {"smiles": "CCC(C)(C)c1cc(O)c(C(C)(C)CC)cc1O", "activity change, negative = inhibition": "-12% (inactive)"}, {"smiles": "O=CC1CC1", "activity change, negative = inhibition": "-1.52% (inactive)"}, {"smiles": "CCCCCCCCCCCCCOP(=O)(O)O", "activity change, negative = inhibition": "-11.5% (inactive)"}, {"smiles": "CCOC(/C=C(\\C)CCC=C(C)C)OCC", "activity change, negative = inhibition": "-9.05% (inactive)"}, {"smiles": "CN(C)c1ccc(N=NS(=O)(=O)O)cc1", "Potency": "7.94 µM (active)"}, {"smiles": "CC(C)c1ccccc1N", "activity change, negative = inhibition": "-18.1% (inactive)"}, {"smiles": "CCOC(OCC)C(=O)c1ccccc1", "activity change, negative = inhibition": "0.639% (inactive)"}, {"smiles": "CCCCN(C)C", "activity change, negative = inhibition": "-3.59% (inactive)"}, {"smiles": "COc1cc(C=C2CCC/C(=C\\c3ccc(O)c(OC)c3)C2=O)ccc1O", "activity change, negative = inhibition": "-21.9% [at 53 µM] (inactive)"}, {"smiles": "CCCCCCOc1ccc(O)cc1", "Potency": "79.6 µM (active)"}, {"smiles": "OCCC(O)CO", "note": "(stereo not given)", "activity change, negative = inhibition": "-14.8% (inactive)"}, {"smiles": "Brc1ccccn1", "activity change, negative = inhibition": "-3.47% (inactive)"}, {"smiles": "OCCCc1cccnc1", "activity change, negative = inhibition": "-6.08% (inactive)"}, {"smiles": "CN(C)CCCN1c2ccccc2Sc2ccc(C(F)(F)F)cc21", "Potency": "0.617 µM (active)"}, {"smiles": "N[C@@H](CSSC[C@H](N)C(=O)O)C(=O)O", "activity change, negative = inhibition": "-4.15% [at 0.435 µM] (inactive)"}, {"smiles": "O=C=NCc1cccc(CN=C=O)c1", "activity change, negative = inhibition": "-24.5% [at 23.6 µM] (inactive)"}, {"smiles": "C=CC/C=C/C/C=C/C/C=C/C", "activity change, negative = inhibition": "2.35% (inactive)"}, {"smiles": "CC(=O)Nc1ccc(O)cc1", "Potency": "32.9 µM (active) and inactive"}, {"smiles": "O=C1NCCN1CCN1CCC(c2cn(-c3ccc(F)cc3)c3ccc(Cl)cc23)CC1", "Potency": "4.36 µM (active)"}, {"smiles": "CCCCCCCCC(C)=O", "activity change, negative = inhibition": "-19.4% (inactive)"}, {"smiles": "CS(C)(=O)=O", "activity change, negative = inhibition": "-0.568% (inactive)"}, {"smiles": "CCCCCCCC/C=C\\CCCCCCCC(=O)N(C)CC(=O)O", "activity change, negative = inhibition": "-27.8% (inactive)"}, {"smiles": "Cc1ccc(N)cc1O", "Potency": "3.66 µM (active)"}, {"smiles": "CC(=O)Oc1ccc(C2(c3ccc(OC(C)=O)cc3)C(=O)Nc3ccccc32)cc1", "activity change, negative = inhibition": "-0.135% [at 53 µM] (inactive)"}, {"smiles": "CC1CCCCN1CCCOC(=O)c1ccc(OC2CCCCC2)cc1", "note": "(stereo not given)", "Potency": "15.5 µM (active)"}, {"smiles": "NC1(c2ccc(-c3nc4ccn5c(=O)[nH]nc5c4cc3-c3ccccc3)cc2)CCC1", "activity change, negative = inhibition": "-14.8% [at 53 µM] (inactive)"}, {"smiles": "COc1ccccc1C=O", "activity change, negative = inhibition": "1.2% (inactive)"}, {"smiles": "CCCCCCCCCCCCN(CCO)CCO", "Potency": "11.2 µM (active)"}, {"smiles": "CCCCCCCCCCc1ccccc1", "activity change, negative = inhibition": "0.457% (inactive)"}, {"smiles": "O=C(NO)c1ccccc1", "Potency": "60.2 µM (active)"}, {"smiles": "CCCOc1sc(C(=O)N2CCC(c3cc(CN)ccc3F)CC2)c(C)c1Br", "Potency": "18.3 µM (active)"}, {"smiles": "O=C1OC(OC(=O)c2cccnc2Nc2cccc(C(F)(F)F)c2)c2ccccc21", "note": "(stereo not given)", "activity change, negative = inhibition": "-1.95% [at 53 µM] (inactive)"}, {"smiles": "COc1cc(C(=O)NS(=O)(=O)c2ccccc2C)ccc1Cc1cn(C)c2ccc(NC(=O)OC3CCCC3)cc12", "activity change, negative = inhibition": "-0.233% [at 53 µM] (inactive)"}, {"smiles": "CCCCCCCC/C=C\\CCCCCCCC(=O)OCCOC(=O)CCCCCCC/C=C\\CCCCCCCC", "Potency": "46.5 µM (active)"}, {"smiles": "CC(C)=CCCC(C)CCOC(=O)C(C)C", "note": "(stereo not given)", "activity change, negative = inhibition": "-17.2% (inactive)"}, {"smiles": "CCC(=O)CC(C)CC", "note": "(stereo not given)", "activity change, negative = inhibition": "-13% [at 0.435 µM] (inactive)"}, {"smiles": "O=C1NC2CCCCN2C12CCN(CCCN1c3ccccc3CCc3ccc(Cl)cc31)CC2", "note": "(stereo not given)", "Potency": "7.76 µM (active)"}, {"smiles": "CCOCOCC", "activity change, negative = inhibition": "1.95% (inactive)"}]}]}
